Measurements as given in ChEMBL document CHEMBL3988442, “University of Dundee, Small-Polar-MMV Screening Library” (2021).
The campaign covered roughly 38,000 compounds. About 1,200 (3.2%) showed an effect of 50% or more. The median lay at about -58%. The sample as a whole holds a higher share of strong results than the screen did.

tested on: Plasmodium falciparum; assay: Calibr Malaria Delayed Death Assay SOP; assay type: functional, organism-based; set-up: scale not given: in the data most compounds retested in dose-response had high values; details: concentration 4.99e-06 (unit not given; other assays of the set use mol/L)

Structure (SMILES) | Percent Effect [%]
CCN1CCOC(CNCc2ccccn2)C1 (centres undefined) | -142.7
CCN(CC)C(=O)COc1nc(C(C)C)no1 | -177.8
COc1ccccc1C1(CNCc2ccc([S+](C)[O-])cc2)CC1 (centres undefined) | 68.71
CCN1CCN(CCNC(=O)c2sc(C(C)C)nc2C)CC1 | -17.43
CCn1ncnc1C(C)Nc1cc(C2CC2)ncn1 (centres undefined) | -128.7
Cc1ncc(-c2ccnc(N3CCC[C@@H]3CO)n2)c(-c2cccnc2)n1 | -29.65
Cc1ccc(C2CCCN2CC(=O)N(CCC#N)c2ccccc2)cc1 (centres undefined) | 61.31
O=C(CN1CCc2onc(-c3ccccc3F)c2C1)NC1CC1 | -100.2
CC(NCC1(N(C)C)CCOCC1)c1ccc(Cl)cc1 (centres undefined) | 72.75
CCn1cnnc1C1CCN(C(=O)c2cc(C)c(C)s2)CC1 | -85.96
CN(Cc1cccc(F)c1)C1CCN(CCc2ccccn2)CC1 | -78.69
O=C(NCC(=O)N1CCCCC1)c1sccc1C1CC1 | -52.19
CN(Cc1nc2ccccc2c(=O)[nH]1)C[C@@H]1CCCN2CCCC[C@H]12 | -16.14
c1ccc(CCCN2CCOC(Cn3cccn3)C2)cc1 (centres undefined) | -23.01
CC(C)S(=O)(=O)CCN1CCN(C(C#N)c2ccccc2)CC1 (centres undefined) | -69.53
CCCc1ccc(CN2CCC3(CC2)CNC(=O)C3)o1 | 20.41
COC1CN(C(=O)Cc2cccs2)CCC(=O)N(C)c2ccccc21 (centres undefined) | -19.51
CC(NC(=O)NCc1cscn1)c1ccc(N2CCOCC2)cc1 (centres undefined) | -60.07
Cc1cccc(OC(C)C(=O)NCC2(N(C)C)CCCC2)c1 (centres undefined) | 80.49
Cc1nc(CN2CCCC(NCc3cccc4ccccc34)C2)no1 (centres undefined) | 57.02
C=C/C=c1\c(=C/C)oc2c(NCc3ccccc3)ncnc12 | -45.75
Brc1ccc(C2(NCc3noc(C4CC4)n3)CCC2)cc1 | 8.334
O=C(c1cc(Cl)ccc1OC1CCN(C2CCCC2)CC1)N1CC(O)C1 | -105.7
Fc1ccc(-n2cccn2)c(CN2CCCCC2CCn2ccnc2)c1 (centres undefined) | 3.883
CC(C)OCCC(=O)N1CCN(CC(O)c2ccccc2)CC1 (centres undefined) | -51.21

Structure (SMILES) | Percent Effect [%]
Cc1nc(N(C)C)nc2c1COCC21CCN(C(=O)C2CC2)C1 (centres undefined) | -124.4
CCCN1CCC(NCc2ccncc2)CC1 | -53.14
Cc1oc(-c2cc(F)cc(F)c2)nc1CN1C[C@@H](C)NC[C@@H]1C | 59.48
C=C(C)COc1cccc(CNCCc2c[nH]cn2)c1 | 26.04
Cn1cc(CN2CCOC3(CCCN(c4cccc(F)c4)C3)C2)cn1.O=C(O)C(F)(F)F.O=C(O)C(F)(F)F (centres undefined) | -10.6
Cc1ccccc1C(=O)N1CCO[C@H]2[C@H](OCCN(C)C)CC[C@@H]21.O=C(O)C(F)(F)F | -35.41
Cc1nc(C2CCNCC2)cc(N2CCOc3ccccc3C2)n1 | 46.26
Nc1nc2c(c(N3CCC(CCn4cccn4)CC3)n1)CCNCC2 | 0.6794
Cc1ccc(OCCCC(=O)NC(C)c2nnc3n2CCC3)cc1 (centres undefined) | -64.5
Cc1cccc(N2CCN(CCCNC(=O)c3cn[nH]c3C)CC2)c1 | -117.5
Cc1ccc(-c2cc(C(F)(F)F)nc(N3CCOCC3)n2)s1 | -16.11
Fc1ccc(CN2CCC3(CC2)CCN(c2ncccn2)CC3)cc1.O=C(O)C(F)(F)F.O=C(O)C(F)(F)F | 52.71
CCOC[C@@]12CCC[C@@H]1CN(C(=O)c1ccc(OC)cc1)C2 | -67.65
CC(C)(C)OCC1CN(CC2CC2)S(=O)(=O)c2cnccc2O1 (centres undefined) | -18.82
COCCN(C)C[C@@H]1CCC[C@@H]2CN(Cc3ccc(OC)nc3)C[C@@H]21.O=C(O)C(F)(F)F.O=C(O)C(F)(F)F | 78.92
Cc1n[nH]c(C)c1-c1cc(-c2cc[nH]c2)nc(N)c1C#N | -97.75
CC(C)CC(=O)NCCCn1cncn1 | -49.15
COCCN(C)C(=O)Cn1cccc(OC)c1=O | -122.8
Cc1ccccc1Oc1ncccc1CNC1CCC1 | 31.34
CC(NCc1cn(CCC(N)=O)c2ccccc12)c1nncn1C (centres undefined) | -188.2
CN1CCCC2(CCN(C(=O)c3ccncc3)C2)C1 (centres undefined) | -70.03
NC(=O)CCC1CCCN(c2ccc3ccc(F)cc3n2)C1 (centres undefined) | -163.3
COc1ccc2oc(C(C)NC(=O)NCc3noc(C)n3)c(C)c2c1 (centres undefined) | -10.38
CCOc1ccc(CN2CCNC(C(=O)NC3CC3)C2)cc1CO (centres undefined) | -11.99
